Data from PubChem BioAssay (Tox21).
Inconclusive results are not listed. Calls of active or inactive are those of the source. Unless noted, calls follow the shape of the dose curve; as a rule, active = well fitted curve in the direction sought with a large enough effect in the repeat runs; inconclusive = weak or mixed curves; inactive = no such curve, though single readings can be large; an effect the other way counts as inactive or inconclusive.

Assays:
[1] = qHTS assay to identify small molecule agonists of the hypoxia (HIF-1) signaling pathway - cell viability counter screen (AID 1224844; calls by dose curve; also: nearly all actives have a fitted effect of over 50% in size)
Outline: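 Cytotoxicity was measured in parallel with the HRE-driven beta-lactamase readout: after 17 hrs of compound exposure at 37C, HRE-bla ME-180 cells received CellTiter-Glo and luminescence was recorded 30 min later.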

[2] = qHTS assay to identify small molecule agonists of H2AX (AID 1224845; active = well fitted activation curve with a large enough effect in the signal ratio in the repeat runs, not every such curve was filed as active; the % refers to the signal ratio)
Outline: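 Wild-type CHO-K1 cells plated overnight, then exposed 3 hr at 37C to compounds at 15 concentrations (0.76% DMSO). Lysed, then HTRF anti-pH2AX(S139)-cryptate/anti-H2AX-d2 detection after 24 hr at room temperature; emissions 665 and 620 nm.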

[3] = qHTS assay to identify small molecule agonists of the hypoxia (HIF-1) signaling pathway (AID 1224846; active = well fitted activation curve with a large enough effect in the signal ratio in the repeat runs, not every such curve was filed as active; the % refers to the signal ratio)
Outline: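 Compounds from the Tox21 10K library, dissolved in DMSO, are tested for induction of a hypoxia response element–controlled beta-lactamase reporter in ME-180 cells. Exposure lasts 17 hrs at 37C after a 5 hr settling period, followed by CCF4-AM FRET substrate.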

[4] = qHTS assay to identify small molecule agonists of H2AX - cell viability counter screen (AID 1224847; calls by dose curve; also: top concentration of the series differs between compounds; nearly all actives have a fitted effect of over 30% in size)
Outline: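 Cells plated first: CHO-K1, 1000 per well in 10% FBS medium, incubated overnight at 37C. Then 15-point compound titration added (final DMSO 0.76%) for 3 hr. Finally CellTiter-Glo added and luminescence read.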

[5] = qHTS RealTime-Glo MT Cell Viability Assay in HepG2 cells - 24 hour (AID 1224867); also: nearly all actives have a fitted effect of over 50% in size
Outline: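 HepG2 cells (600/well) were dispensed with RealTime-Glo reagents, incubated 5 h at 37 °C, then treated with compounds in DMSO for up to 40 h. Nonlytic NanoLuc luminescence reflecting viable cells was read at each stated time point.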

[6] = A CellTox Green Cytotoxicity Assay to monitor cytotoxicity in HEK293 cells - 0 hour (AID 1224869); also: nearly all actives have a fitted effect of over 50% in size
Outline: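 Cells (HEK293, 600/well) and dye reagent are dispensed together. After 5 h at 37 C, 23 nL compound is pinned in. Plates stay at 37 C for 40 h with fluorescence read at 0h, 8h, 16h, 24h, 32h and 40h.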

[7] = qHTS RealTime-Glo MT Cell Viability Assay in HepG2 cells - 40 hour (AID 1224870); also: nearly all actives have a fitted effect of over 50% in size
Outline: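 HepG2 cells mixed with RealTime-Glo MT reagents (NanoLuc plus cell-permeant prosubstrate) were seeded at 600 cells/well, incubated 5 h at 37 C/5% CO2, then pinned with compounds in DMSO; nonlytic luminescence tracked viability during 40 h treatment.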

[8] = qHTS RealTime-Glo MT Cell Viability Assay in HEK293 cells - 32 hour (AID 1224868)
Outline: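 HEK293 cells seeded with NanoLuc/prosubstrate reagent, rested 5 h at 37 C, then dosed and kept at 37 C up to 40 h. Nonlytic real-time luminescence from viable cells read at 0, 8, 16, 24, 32 and 40 h.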

[9] = qHTS assay to identify small molecule antagonists of the estrogen related receptor (ERR) signaling pathway from Tox21 library (AID 1224848); also: nearly all actives have a fitted effect of over 50% in size
Outline: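 First, 2,000 ERR cells per well were plated and held 6 h at 37 C/5% CO2. Next, compounds in DMSO were pinned in and left 18 h at 37 C. Finally, ONE-Glo was added and luminescence read after 30 min at room temperature.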

[10] = qHTS assay to identify small molecule agonists of the estrogen related receptor (ERR) signaling pathway from Tox21 library (AID 1224849; calls by dose curve; also: nearly all actives have a fitted effect of over 15% in size); details: ERR reporter cell line, ONE-Glo luciferase, 18 h; at 92.4 µM (top of the series) unless noted
Outline: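 Cells carrying the ERR reporter were plated and allowed to settle for 6 h, exposed to library compounds for 18 h at 37 C, then lysed with ONE-Glo and luminescence measured.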
% is scaled to controls: 0 for no effect and ±100 for the full control effect.

CC#Cc1cc(C)nc(Nc2ccccc2)n1
inactive: Potency [1] | outcome [2] | outcome [3] | Potency [4] | Potency [5] | outcome [6] | Potency [7]

CCOC1Oc2ccc(OS(C)(=O)=O)cc2C1(C)C (centres undefined)
inactive: Potency [1] | outcome [2] | outcome [3] | Potency [4] | Potency [5] | outcome [6] | Potency [7]

CCC1(c2ccccc2)CCC(=O)NC1=O (centres undefined)
inactive: Potency [1] | outcome [2] | outcome [3] | Potency [4] | Potency [5] | outcome [6] | Potency [7]

CC(C)NCC(O)c1ccc([N+](=O)[O-])cc1 (centres undefined)
inactive: Potency [1] | outcome [2] | outcome [3] | Potency [4] | Potency [5] | Potency [8] | Potency [7]

ClCCN1CCCC1
inactive: Potency [1] | outcome [2] | outcome [3] | Potency [4] | Potency [5] | outcome [6] | Potency [7]

CCNP(=S)(OC)O/C(C)=C/C(=O)OC(C)C (centres undefined)
inactive: Potency [1] | outcome [2] | outcome [3] | Potency [4] | Potency [5] | outcome [6]

CC(=NC#N)N(C)Cc1ccc(Cl)nc1
inactive: Potency [1] | outcome [2] | outcome [3] | Potency [4] | Potency [5] | outcome [6] | Potency [7]

[P]#[In]
inactive: Potency [1] | outcome [2] | outcome [3] | Potency [9] | activity change, positive = activation [10] 3.59% | Potency [5] | Potency [8] | Potency [7]

CCCCOC(C)=O
inactive: Potency [1] | outcome [2] | outcome [3] | Potency [4] | Potency [5] | outcome [6]

O=[N+]([O-])c1cccc(CCl)c1
inactive: Potency [1] | outcome [2] | Potency [4] | Potency [9] | activity change, positive = activation [10] -0.166% | Potency [5] | Potency [8] | outcome [6]

O=C(Cl)c1ccccc1
inactive: Potency [1] | outcome [2] | Potency [4] | Potency [9] | activity change, positive = activation [10] 7.58% | Potency [5] | Potency [8] | outcome [6]

CC(=O)CN(CC(C)=O)N=O
inactive: Potency [1] | outcome [2] | Potency [4] | Potency [9] | activity change, positive = activation [10] -3.56% | Potency [5] | Potency [8] | outcome [6]

COc1cc(CCN)cc(OC)c1OC
inactive: Potency [1] | outcome [2] | outcome [3] | Potency [4] | Potency [5] | Potency [8] | Potency [7]

CC(C)[N+](C)(CCC(C(N)=O)(c1ccccc1)c1ccccc1)C(C)C
inactive: Potency [1] | outcome [2] | Potency [4] | Potency [9] | activity change, positive = activation [10] 4.04% [at 42.5 µM] | Potency [5] | Potency [8] | outcome [6]

CCCCCCCCSC(=O)Oc1cc(Cl)nnc1-c1ccccc1
inactive: Potency [1] | outcome [2] | outcome [3] | Potency [5] | Potency [8] | outcome [6]

C[N+]1(C)CCCCC1
inactive: Potency [1] | outcome [2] | outcome [3] | Potency [4] | Potency [5] | Potency [8] | Potency [7]

CCCCCCCC(=O)Cl
inactive: Potency [1] | outcome [2] | outcome [3] | Potency [4] | Potency [5] | outcome [6] | Potency [7]

CCN1CCCC1CNC(=O)C(O)(c1ccccc1)c1ccccc1 (centres undefined)
inactive: Potency [1] | outcome [2] | outcome [3] | Potency [4] | Potency [5] | Potency [8] | Potency [7]

CCCOC(=O)Cc1ccc(OCC(=O)N(CC)CC)c(OC)c1
inactive: Potency [1] | outcome [2] | outcome [3] | Potency [4] | Potency [5] | Potency [8] | Potency [7]

CCSC(=O)Cl
inactive: Potency [1] | outcome [2] | Potency [4] | Potency [9] | activity change, positive = activation [10] 13.4% | Potency [5] | Potency [8] | outcome [6] | Potency [7]

CN(C)C1CCCCC1
inactive: Potency [1] | outcome [2] | Potency [4] | Potency [9] | Potency [5] | outcome [6] | Potency [7]

c1ccc2c(c1)CCNC2
inactive: Potency [1] | outcome [2] | Potency [4] | Potency [9] | Potency [5] | outcome [6] | Potency [7]

C=C1C[C@@H]2[C@H](CC[C@]3(C)C(=O)CC[C@@H]23)[C@@]2(C)C=CC(=O)C=C12
inactive: Potency [1] | outcome [2] | Potency [4] | activity change, positive = activation [10] -24.3% [at 42.5 µM] | Potency [5] | Potency [8] | outcome [6] | Potency [7]

C1CN2CCC1CC2
inactive: Potency [1] | outcome [2] | Potency [4] | Potency [5] | Potency [8] | outcome [6] | Potency [7]

CC(C)(O)C(Cl)(Cl)Cl
inactive: Potency [1] | outcome [2] | Potency [4] | Potency [5] | Potency [8] | outcome [6] | Potency [7]

CN(C)C(=O)Oc1cc(OC(=O)N(C)C)cc(C(O)CNC(C)(C)C)c1 (centres undefined)
inactive: Potency [1] | outcome [2] | Potency [4] | Potency [9] | activity change, positive = activation [10] 0.805% [at 42.5 µM] | Potency [5] | outcome [6]

ClCCCCl
inactive: Potency [1] | outcome [2] | Potency [4] | Potency [5] | Potency [8] | outcome [6] | Potency [7]

CCCCCCC1CCOC1=O (centres undefined)
inactive: Potency [1] | outcome [2] | Potency [4] | Potency [9] | Potency [5] | outcome [6] | Potency [7]

O=C(NC(=O)c1c(F)cccc1F)Nc1cc(Cl)c(F)c(Cl)c1F
inactive: Potency [1] | outcome [2] | Potency [4] | Potency [5] | Potency [8] | outcome [6] | Potency [7]

CCOC(=O)CCl
inactive: Potency [1] | outcome [2] | Potency [4] | Potency [5] | Potency [8] | outcome [6] | Potency [7]

Oc1ccc(Cc2ccc(O)cc2)cc1
inactive: Potency [1] | outcome [2] | Potency [4] | Potency [9] | Potency [5] | outcome [6] | Potency [7]

CCCN1CCC[C@@H]2Cc3nc(N)ncc3C[C@H]21
inactive: Potency [1] | outcome [2] | Potency [4] | Potency [9] | Potency [5] | Potency [8] | Potency [7]

COC1=CC(=O)O[C@@H](/C=C/c2ccccc2)C1
inactive: Potency [1] | outcome [2] | Potency [4] | Potency [9] | activity change, positive = activation [10] 12.9% | Potency [5] | Potency [8] | outcome [6] | Potency [7]

CCN(CCO)CCn1c(Cc2ccccc2)nc2c1c(=O)n(C)c(=O)n2C
inactive: Potency [1] | outcome [2] | Potency [4] | Potency [9] | Potency [5] | Potency [8] | outcome [6] | Potency [7]

O=P(O)(O)c1ccccc1
inactive: Potency [1] | outcome [2] | Potency [4] | Potency [5] | Potency [8]

Cc1ccc(-c2nc3ccc(C)cn3c2CC(=O)N(C)C)cc1
inactive: Potency [1] | outcome [2] | Potency [4] | Potency [9] | Potency [5] | outcome [6] | Potency [7]

CCOC(=O)NC(C)(C)Cc1ccc(Cl)cc1
inactive: Potency [1] | outcome [2] | Potency [4] | Potency [5] | Potency [8] | outcome [6] | Potency [7]

ClC(Cl)(Cl)Cl
inactive: Potency [1] | outcome [2] | Potency [4] | Potency [9] | activity change, positive = activation [10] -3.58% | Potency [5] | Potency [8] | outcome [6] | Potency [7]

c1cncc([C@@H]2CCCCN2)c1
inactive: Potency [1] | outcome [2] | Potency [4] | Potency [5] | Potency [8] | outcome [6] | Potency [7]

O=c1[nH]oc2c1CCNC2
inactive: Potency [1] | outcome [2] | Potency [4] | Potency [9] | activity change, positive = activation [10] 0.599% [at 42.5 µM] | Potency [5] | Potency [7]

CCNc1nc(NCC)nc(SC)n1
inactive: Potency [1] | outcome [2] | Potency [4] | Potency [5] | Potency [8]

Oc1ccc2c3c1O[C@H]1[C@@H](O)C=C[C@H]4[C@@H](C2)NCC[C@@]341
inactive: Potency [1] | outcome [2] | Potency [4] | Potency [5] | Potency [8] | outcome [6]

CCN(CCO)CCO
inactive: Potency [1] | outcome [2] | Potency [4] | Potency [5] | Potency [8] | outcome [6]

CCC(C)(C#N)N=NC(C)(C#N)CC (centres undefined)
inactive: Potency [1] | outcome [2] | Potency [4] | Potency [9] | activity change, positive = activation [10] 3.15% | Potency [5] | Potency [8] | outcome [6] | Potency [7]
